The values that follow come from PubChem BioAssay (NCATS).

Each structure is given as a SMILES string. Inconclusive results are not listed. A number with no mark means an inactive call. The call rests on the fitted dose curve; in most records, active means well fitted cell-killing curve with a large enough effect; inconclusive means small, poorly fitted or top-dose-only effect; inactive means flat fitted curve, though single readings scatter.

A short description of this experiment: Cell Viability - LYMP2-025 (AID 976).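 Further: cells exposed to compound for 24 h at 37 °C; plate controls were DMSO only for no effect and tetraoctylammonium bromide control for full effect.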 The following applies: LYMP2-025 lymphoblastoid cell viability; series mostly up to 92.2 µM; activity change, negative = cytotoxicity: at the top concentration. The source says: NIH Chemical Genomics Center [NCGC]
NIH Molecular Libraries Screening Centers Network [MLSCN]
National Institutes of Environmental Health Sciences [NIEHS]
National Toxicology Program [NTP]
We have developed a 1536-well cell-based assay for quantitative high throughput screening (qHTS) against a number of cell lines to determine in vitro cytotoxicity of small molecules. This particular assay uses a human lymphoblastoid cell line (LYMP2-025) purchased from Coriell Institute for Medical Research.
NCGC Assay Protocol Summary:
The CellTiter-Glo luminescent cell viability assay (Promega) is a homogeneous method to measure the number of viable cells in culture. The end point readout of this assay is based on quantitation of intracellular ATP, an indicator of metabolic activity, using the luciferase reaction. Luciferase catalyzes the oxidation of beetle Luciferin to oxyluciferin and light in the presence of ATP. The luminescent signal is proportional to amount of ATP present.
Using the CellTiter-Glo luminescent cell viability assay, the amount of cellular ATP was measured in the lymphoblastoid cell line with complete culture medium following compound treatment for 24 hours. The assay was performed in opaque white Kalypsys 1536-well plates. In the screen, tetraoctylammonium bromide was used as positive control. Library compounds were measured for their ability to cause acute toxicity in the cell line, as reflected by a decrease in intracellular ATP levels, in a concentration-dependent manner. […] AC50 values were determined from concentration-response data modeled with the standard Hill equation.
qHTS protocol for CellTiter Glo lymphoblastoid cellular assay
[Step] [Parameter] [Value] [Description]
1. Reagent; 5 uL; 2500 lymphoblastoid cells/well
2. Time; 5 hr; 37 C incubation
4. Controls; 23 nL; Tetraoctylammonium bromide 6.4pM to 92 uM
5. Time; 24 hr; 37 C incubation
6. Reagent; 5 uL; CellTiter Glo reagent
7. Time; 30 min; Room Temperature
8. Detection; Luminescence; Viewlux plate reader
Keywords: cell viability, cytotoxicity, lymphoblastoid cell line, luminescence, NTPHTS, NTPHTS_NCGC, NIEHS, DSSTox, MLSMR, MLSCN, NIH Roadmap, qHTS, NCGC
For `C=C(Cl)CCl`, the “activity change, negative = cytotoxicity” value was -9.14%. For `CN(C)C(=O)Nc1cccc(C(F)(F)F)c1` the value was -10.1%; for `CCN(CC)CCO`, -6.96%. Consider `CCC[N+](=O)[O-]`, for which the “activity change, negative = cytotoxicity” value was -11.3%. As for `Clc1ccccc1`, the “activity change, negative = cytotoxicity” value is -2.15%.

Turning to `O=C(Cc1ccccc1)OCc1ccccc1`, the “activity change, negative = cytotoxicity” value is 1.21%. For `Nc1ccc(Oc2ccc(N)cc2)cc1` the value was -6.12%.

On to `Cc1ccc(N)cc1Cl`, for which the “activity change, negative = cytotoxicity” value is -11%. On to `CC(C)OC(=O)Cc1ccccc1`, for which the “activity change, negative = cytotoxicity” value is -6.01%. As to `CC(C)(C)c1ccccc1O`, the “activity change, negative = cytotoxicity” value was -23.1%. As for `ClC=CCl`, the figure is -8.57%; as for `Nc1cc(Cl)ccc1O`, 9.71%. Turning to `c1ccc(P(c2ccccc2)c2ccccc2)cc1`, the “activity change, negative = cytotoxicity” value was -21.3%. For `[O-][Cl+2]([O-])O` the value was -7.38%; for `C=CCCC#N`, -14.1%.

Take `CCCCC#N`: the “activity change, negative = cytotoxicity” value was -7.13%. Consider `Cc1ccc([N+](=O)[O-])cc1`, for which the “activity change, negative = cytotoxicity” value is -9.05%. As for `Cc1ccc(N)cc1N`, the figure is -15.3%. With `CCCCC(=O)Cl`, the “activity change, negative = cytotoxicity” value is -25.9%. As to `CC(C)(OOC(C)(C)c1ccccc1)c1ccccc1`, the “activity change, negative = cytotoxicity” value is -11.4%.

For the compound `C/C=C/CC#N`, the “activity change, negative = cytotoxicity” value was -1.34%. Consider `c1ccc(Nc2ccc(Nc3ccccc3)cc2)cc1`, for which the “activity change, negative = cytotoxicity” value was -14%. Regarding `Oc1cccc(Cl)c1`, the “activity change, negative = cytotoxicity” value was -1.06%. As for `COC(=O)Nc1nc2ccccc2[nH]1`, the figure is 2.8%. As for `Nc1ccc([N+](=O)[O-])cc1N`, the figure is -8.87%; as for `O=C(O)CBr`, -9.08%.

With `Brc1ccc(Oc2ccc(Br)cc2Br)c(Br)c1`, the “activity change, negative = cytotoxicity” value is -3.05%. On to `C=CC#N`, for which the “activity change, negative = cytotoxicity” value was -10.6%. For `CC(Cl)CCl` (stereo not given) the value was -19.8%; for `Nc1ncc([N+](=O)[O-])s1`, -16.5%; for `O=[N+]([O-])c1c(Cl)c(Cl)c(Cl)c(Cl)c1Cl`, -16%. Take `Cc1cc(N=Nc2ccccc2C)ccc1N`: the “activity change, negative = cytotoxicity” value is -31.5%.

Regarding `N#CC(Cl)(Cl)Cl`, the “activity change, negative = cytotoxicity” value was -0.687%. With `N#CCCCCC#N`, the “activity change, negative = cytotoxicity” value is -2.76%.

With `Oc1cccc(Cl)c1Cl`, the “activity change, negative = cytotoxicity” value was 0.376%. Take `Nc1c(Br)cc([N+](=O)[O-])cc1[N+](=O)[O-]`: the “activity change, negative = cytotoxicity” value is -20.6%. Turning to `CC(C#N)CCC#N` (stereo not given), the “activity change, negative = cytotoxicity” value was -1.11%. For `COP(=S)(OC)SCn1nnc2ccccc2c1=O` the value was -11.5%; for `Cl/C=C/CCl`, -0.0105%; for `O=[N+]([O-])c1ccc(O)c([N+](=O)[O-])c1`, -14.9%.
